Records with an inconclusive call do not appear. Where a call stands in place of a potency, no number is given. Active and inactive are the calls of the source. Unless noted, the call rests on the fitted dose curve; in most records, active means well fitted curve in the direction sought with a large enough effect; inconclusive means small, poorly fitted or top-dose-only effect, or another doubt; inactive means no such curve, though single readings can be large; an effect the other way counts as inactive or inconclusive.
Experiments:
[1] = Validation screen for small molecules that induce DNA re-replication in MCF 10A normal breast cells (AID 463097); further: nearly all actives have a fitted effect of over 60% in size; further: potency means the concentration at half of the fitted maximal effect
Procedure, shortened: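 Readout: Hoechst nuclear fluorescence intensity, 405 ex / 500-530 em, by scanning plate imager; re-replication scored as increase in nuclei with elevated DNA content. Cells exposed to compound 48 hr, 37 C, 5% CO2 beforehand.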

[2] = molecular target: DNA polymerase III PolC-type (Bacillus subtilis (strain 168)) (UniProt P13267); assay: qHTS Validation Assay for the Inhibitors of DNA Replication in Gram-Positive Bacteria (AID 485295);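 further: PicoGreen fluorescence of double-stranded DNA made on primed circular M13 template; series mostly up to about 57 µM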
Procedure, shortened: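 Reconstituted B. subtilis holoenzyme (Pol III, beta clamp, SSB, primase) was preincubated with compound at room temperature, then given single-stranded circular M13Gori plus dNTPs and NTPs. EDTA-containing PicoGreen stopped the reaction, and dsDNA product was read by fluorescence.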

[3] = molecular target: Tumor susceptibility gene 101 protein (Homo sapiens) (UniProt Q99816); assay: qHTS Validation Assay for Iinhibitors of HIV-1 Budding by Blocking the Interaction of PTAP/TSG101 (AID 485342; calls by dose curve)
Procedure, shortened: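 Tsg101 binding domain (10 uM final) in pH 7.5 HEPES/NaCl/Tween 20/EDTA/TCEP buffer was mixed with pin-transferred compounds, then FITC-labeled PTAP peptide (50 nM final) was added; after 20 min at r.t., fluorescence polarization was read.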

[4] = qHTS Validation Assay to Find Inhibitors of Chronic Active B-Cell Receptor Signaling (AID 485345; active means well fitted curve in the direction sought with a large enough effect in the main read-out, with a control signal flat, not every such curve was filed as active)
Procedure, shortened: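 TMD8 ABC-DLBCL cells with dox-inducible green luciferase–IκBα fusion and red native luciferase; compounds 46 uM–3 nM, 4 h at 37C with doxycycline in 0.5% FBS IMDM. Green/red ratio normalized to basal and 10 uM MG-132.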

[5] = molecular target: Beta-2 adrenergic receptor (Homo sapiens) (UniProt P07550); assay: qHTS validation assay of beta-arrestin-biased ligands of beta2-adrenergic receptor (AID 485366)
Procedure, shortened: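 qHTS, Tango cells, 1500 cells/well, DMEM + 1% FBS. Cpd 18 hr at 37 degrees C. Luciferin/ATP/CoA detection mix, 15 min RT, luminescence read. %Activity from corrected signal; CRC fit, curve class.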

[6] = molecular target: ATP-dependent 6-phosphofructokinase (Trypanosoma brucei brucei) (UniProt O15648); assay: qHTS Validation Assay to Find Inhibitors of T. brucei phosphofructokinase (AID 485368); conditions: outcome: dose series up to 57.5 µM
Procedure, shortened: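 Luminescent ADP detection measures PFK turnover of fructose-6-phosphate (0.5 mM) with ATP (0.1 mM) at pH 8.0. Reaction runs 45 min at room temperature with 1.25 nM enzyme; inhibitors tested as titrations up to 57 uM.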

[7] = Quantitative high throughput screen for delayed death inhibitors of the malarial parasite plastid, 96 hour incubation (AID 488745); further: nearly all actives have a fitted effect of over 70% in size; further: potency means the concentration at half of the fitted maximal effect
Procedure, shortened: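 Readout is firefly luciferase luminescence from an integrated reporter in P. falciparum; lower signal marks inhibited growth. Cultures at 2% hematocrit and 0.1% parasitemia were treated with compound across two generations (96 h, 37 C, 5% CO2).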

[8] = Quantitative high throughput screen for delayed death inhibitors of the malarial parasite plastid, 48 hour incubation (AID 488752); further: nearly all actives have a fitted effect of over 65% in size; further: potency means the concentration at half of the fitted maximal effect
Procedure, shortened: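 First, compound was pinned into RPMI 1640 medium containing 0.5% Albumax. Next, reporter-parasite-infected erythrocytes were added to 2% hematocrit and 0.1% parasitemia. After 48 h at 37 C under 5% CO2, luciferase detection reagent was added and luminescence read.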

[9] = molecular target: M-phase phosphoprotein 8 (Homo sapiens) (UniProt Q99549); assay: qHTS Validation Assay for Inhibitors for MPP8 Chromodomain Interactions with Methylated Histone Tails (AID 488949);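 further: AlphaScreen signal from MPP8 chromodomain bound to biotinylated H3K9me3 peptide; top concentration of the series differs between compounds; nearly all actives have a fitted effect of over 55% in size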
Procedure, shortened: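 MPP8 (50 nM) was preincubated with biotinylated H3(1-18)K9me3 peptide (50 nM) in PBS pH 7.4, 0.01% Tween-20 for 30 min at room temperature, then with compounds for 30 min; binding was detected by AlphaScreen.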

[10] = molecular target: Chromobox protein homolog 1 (Homo sapiens) (UniProt P83916); assay: qHTS Validation Assay for Inhibitors of HP1-beta Chromodomain Interactions with Methylated Histone Tails (AID 488953);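 further: loss of AlphaScreen luminescence from HP1-beta binding biotinylated H3K9me3 peptide; series mostly up to about 110 µM; nearly all actives have a fitted effect of over 50% in size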
Procedure, shortened: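 Disruption of preformed HP1-beta:H3K9me3 peptide complexes (both 50 nM, PBS pH 7.4 with 0.01% Tween-20) is measured by AlphaScreen after 30 min compound exposure at room temperature, using streptavidin donor and nickel chelate acceptor beads at 10 ug/mL final.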

[11] = molecular target: Methanococcus maripaludis chaperonin (MmCpn) (UniProt Q6LX38); assay: High-Throughput Screening for Modulators of Cytosolic Chaperonin Activity: MmCpn Primary Screen (AID 488978);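 further: 50 nM MmCpn enzyme hydrolysing 30 µM ATP at 37 °C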
Procedure, shortened: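 MmCpn (50 nM final) was preincubated with compound 5 min at RT, then 30 uM ATP (final) was added and the reaction ran 10 min at 37C. ADP produced was detected by Transcreener HTRF (ex 320 nm; em 590/665 nm).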

[12] = molecular target: Thyrotropin receptor (Homo sapiens) (UniProt P16473); assay: qHTS Assay for Antagonists of the Thyroid Stimulating Hormone Receptor (AID 488980); further: series mostly up to about 58 µM
Procedure, shortened: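 HEK293 cells transfected with human TSHR, suspended in HEPES-buffered HBSS with 70 uM RO 20-1724, were treated with compounds plus TSH at EC80 (4 nM final). cAMP was measured by competitive HTRF (cryptate anti-cAMP antibody, cAMP-d2 acceptor).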

[13] = molecular target: D(1A) dopamine receptor (Homo sapiens) (UniProt P21728); assay: HTS Assay for Allosteric Agonists of the Human D1 Dopamine Receptor: Primary Screen for Potentiators (AID 488982)
Procedure, shortened: (§1)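 Tetracycline-induced HEK293 T-REx cells force-coupled to calcium signalling were incubated overnight at 30 C and dye-loaded at room temperature. Calcium flux over 180 s after compound addition flagged agonists; a further 180 s read after EC20 dopamine flagged potentiators.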

[14] = molecular target: D(1A) dopamine receptor (Homo sapiens) (UniProt P21728); assay: HTS Assay for Allosteric Agonists of the Human D1 Dopamine Receptor: Primary Screen for Antagonists (AID 488983);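 further: calcium flux response to an EC80 dopamine challenge measured with no-wash dye; nearly all actives have a fitted effect of over 65% in size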; further: potency means the concentration at half of the fitted maximal effect
Procedure, shortened: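 Kinetic fluorescence at 1 cycle/sec tracked intracellular calcium in force-coupled, tetracycline-inducible HEK293 T-REx D1 cells. Loss of response to an EC80 dopamine dose, given 180 s after compound, marked antagonists.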

[15] = molecular target: Thioredoxin reductase 1, cytoplasmic (Rattus norvegicus) (UniProt O89049); assay: qHTS Assay for Inhibitors of Mammalian Selenoprotein Thioredoxin Reductase 1 (TrxR1) (AID 488773); conditions: Potency: inhibition;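 further: drop in NADPH fluorescence over an 8 min run after selenite addition; series mostly up to about 57 µM; nearly all actives have a fitted effect of over 40% in size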
Procedure, shortened: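 Inhibition is scored from the loss of NADPH fluorescence between first and last reads of an 8-min kinetic run. Selenite (400 uM) was the substrate, added after 15 min compound preincubation at room temperature.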

[16] = molecular target: Flap endonuclease 1 (Homo sapiens) (UniProt P39748); assay: qHTS Validation Assay for the Inhibitors of Human Flap endonuclease 1 (FEN1) (AID 488816)
Procedure, shortened: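 Steps: add FEN1 (10 nM reagent) or buffer only; pin compounds; hold 15 min at room temperature; start with substrate, 50 nM final; read at 0 and 15 min; correct, normalize and fit a four-parameter Hill curve.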

[17] = molecular target: Transient receptor potential cation channel subfamily V member 1 (Homo sapiens) (UniProt Q8NER1); assay: HTS Assay for Compounds that Act as Enhancers of the Vanilloid Receptor 1 (AID 488979)
Procedure, shortened: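 TRPV1-expressing cells loaded with Fluo-8 calcium dye; compounds added and calcium influx read kinetically for 3 min (agonist phase), then capsaicin at EC20 added and read 2 min more for enhancement. Fluorescence ex 480/em 520 nm.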

[18] = molecular target: D(1A) dopamine receptor (Homo sapiens) (UniProt P21728); assay: HTS Assay for Allosteric Agonists of the Human D1 Dopamine Receptor: Primary Screen for Agonists (AID 488981)
Procedure, shortened: as §1

[19] = molecular target: Thioredoxin reductase 1, cytoplasmic (Rattus norvegicus) (UniProt O89049); assay: qHTS Assay for Substrates of Mammalian Selenoprotein Thioredoxin Reductase 1 (TrxR1) (AID 488772);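 further: series mostly up to about 57 µM; a drop in NADPH fluorescence below the no-compound background marks a TrxR1 substrate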
Procedure, shortened: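 In this dual-purpose format, potential substrates are identified from the first fluorescence read after selenite addition, not from the 8-minute delta. Rat enzyme is preincubated with NADPH and then with compound at ~22 deg C.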

[20] = molecular target: Ubiquitin carboxyl-terminal hydrolase 2 (Homo sapiens) (UniProt O75604); assay: qHTS Validation Assay for Inhibitors of Ubiquitin-specific Protease USP2a Using CHOP2 as the Reporter (AID 463106)
Procedure, shortened: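 Inhibition is expressed relative to NEM as the full-inhibition control, with concentration-response curves classed by fit quality, magnitude and activity. Enzyme (USP2 core, 10nM) meets 25nM Ub-CHOP2 after compound preincubation; readings are taken at 60min.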

Thyrotropin receptor (Homo sapiens), sequence (P16473 whole entry, looked up): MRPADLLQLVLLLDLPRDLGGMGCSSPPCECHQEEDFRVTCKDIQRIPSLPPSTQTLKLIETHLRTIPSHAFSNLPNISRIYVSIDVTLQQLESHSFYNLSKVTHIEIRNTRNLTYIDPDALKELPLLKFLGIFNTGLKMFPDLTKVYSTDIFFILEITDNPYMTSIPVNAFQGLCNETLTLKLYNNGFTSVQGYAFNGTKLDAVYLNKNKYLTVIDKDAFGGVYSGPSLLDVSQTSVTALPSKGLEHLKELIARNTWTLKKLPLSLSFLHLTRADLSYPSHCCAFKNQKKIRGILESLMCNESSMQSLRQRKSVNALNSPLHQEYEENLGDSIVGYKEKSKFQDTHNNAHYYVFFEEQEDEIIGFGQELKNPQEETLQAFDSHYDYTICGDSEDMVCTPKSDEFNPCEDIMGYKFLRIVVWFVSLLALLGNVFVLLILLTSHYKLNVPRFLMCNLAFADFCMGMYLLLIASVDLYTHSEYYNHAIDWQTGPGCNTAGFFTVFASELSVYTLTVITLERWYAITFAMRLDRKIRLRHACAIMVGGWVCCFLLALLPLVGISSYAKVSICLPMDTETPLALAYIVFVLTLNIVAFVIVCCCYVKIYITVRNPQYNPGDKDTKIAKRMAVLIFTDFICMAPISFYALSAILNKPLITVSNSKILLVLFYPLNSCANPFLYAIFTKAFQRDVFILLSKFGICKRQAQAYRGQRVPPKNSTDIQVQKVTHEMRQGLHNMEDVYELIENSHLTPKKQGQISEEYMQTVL
Transient receptor potential cation channel subfamily V member 1 (Homo sapiens), sequence (Q8NER1 whole entry, looked up): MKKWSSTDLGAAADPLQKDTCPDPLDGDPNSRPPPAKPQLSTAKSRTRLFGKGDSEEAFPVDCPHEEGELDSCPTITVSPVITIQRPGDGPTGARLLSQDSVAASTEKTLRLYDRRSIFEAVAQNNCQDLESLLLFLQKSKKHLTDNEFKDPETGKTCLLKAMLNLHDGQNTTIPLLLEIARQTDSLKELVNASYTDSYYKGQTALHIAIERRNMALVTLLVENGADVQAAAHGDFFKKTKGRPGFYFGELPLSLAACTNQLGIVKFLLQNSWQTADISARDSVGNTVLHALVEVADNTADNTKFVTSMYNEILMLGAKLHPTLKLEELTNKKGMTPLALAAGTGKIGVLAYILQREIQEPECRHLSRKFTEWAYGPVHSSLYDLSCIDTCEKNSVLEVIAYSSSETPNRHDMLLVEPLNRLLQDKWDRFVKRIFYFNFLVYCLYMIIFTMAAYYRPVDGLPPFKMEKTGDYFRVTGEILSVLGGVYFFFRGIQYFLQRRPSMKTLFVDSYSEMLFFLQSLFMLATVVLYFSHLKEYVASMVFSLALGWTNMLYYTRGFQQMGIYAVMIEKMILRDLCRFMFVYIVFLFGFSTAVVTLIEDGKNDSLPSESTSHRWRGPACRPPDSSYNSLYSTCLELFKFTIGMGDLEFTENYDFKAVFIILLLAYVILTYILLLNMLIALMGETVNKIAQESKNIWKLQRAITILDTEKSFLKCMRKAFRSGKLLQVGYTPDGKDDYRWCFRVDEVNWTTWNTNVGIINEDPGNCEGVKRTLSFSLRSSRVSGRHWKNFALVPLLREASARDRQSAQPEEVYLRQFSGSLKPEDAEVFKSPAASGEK
Thioredoxin reductase 1, cytoplasmic (Rattus norvegicus), sequence (O89049 whole entry, looked up): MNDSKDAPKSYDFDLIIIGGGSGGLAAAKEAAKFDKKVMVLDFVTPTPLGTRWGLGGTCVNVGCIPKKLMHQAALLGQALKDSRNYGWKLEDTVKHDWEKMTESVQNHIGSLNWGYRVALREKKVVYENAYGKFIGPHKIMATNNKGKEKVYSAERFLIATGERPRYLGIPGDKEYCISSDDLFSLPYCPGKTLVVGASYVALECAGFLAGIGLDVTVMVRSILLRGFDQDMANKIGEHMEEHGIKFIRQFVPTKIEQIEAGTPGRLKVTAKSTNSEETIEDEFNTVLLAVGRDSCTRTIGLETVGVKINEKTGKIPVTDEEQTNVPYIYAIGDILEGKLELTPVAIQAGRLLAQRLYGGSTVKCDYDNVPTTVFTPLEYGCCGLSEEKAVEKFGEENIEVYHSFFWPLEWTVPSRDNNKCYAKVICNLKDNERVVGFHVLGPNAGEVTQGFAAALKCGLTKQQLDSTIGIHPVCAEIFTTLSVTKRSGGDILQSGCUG
Methanococcus maripaludis chaperonin (MmCpn), sequence (Q6LX38 1-543): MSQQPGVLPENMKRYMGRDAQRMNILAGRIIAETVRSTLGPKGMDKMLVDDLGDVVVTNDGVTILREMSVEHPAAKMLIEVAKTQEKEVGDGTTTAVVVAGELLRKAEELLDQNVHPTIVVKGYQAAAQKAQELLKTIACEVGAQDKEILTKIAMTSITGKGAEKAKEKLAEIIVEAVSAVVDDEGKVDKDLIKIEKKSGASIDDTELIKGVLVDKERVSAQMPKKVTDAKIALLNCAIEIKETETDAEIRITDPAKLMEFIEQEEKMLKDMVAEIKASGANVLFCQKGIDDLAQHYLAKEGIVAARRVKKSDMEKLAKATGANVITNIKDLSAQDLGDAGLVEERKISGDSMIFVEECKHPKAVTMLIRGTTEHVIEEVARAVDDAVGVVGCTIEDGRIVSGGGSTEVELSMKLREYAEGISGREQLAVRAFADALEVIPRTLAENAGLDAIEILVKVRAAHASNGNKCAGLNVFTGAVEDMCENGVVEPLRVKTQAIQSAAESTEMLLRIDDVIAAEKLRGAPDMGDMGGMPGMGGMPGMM
M-phase phosphoprotein 8 (Homo sapiens), sequence (Q99549 whole entry, looked up): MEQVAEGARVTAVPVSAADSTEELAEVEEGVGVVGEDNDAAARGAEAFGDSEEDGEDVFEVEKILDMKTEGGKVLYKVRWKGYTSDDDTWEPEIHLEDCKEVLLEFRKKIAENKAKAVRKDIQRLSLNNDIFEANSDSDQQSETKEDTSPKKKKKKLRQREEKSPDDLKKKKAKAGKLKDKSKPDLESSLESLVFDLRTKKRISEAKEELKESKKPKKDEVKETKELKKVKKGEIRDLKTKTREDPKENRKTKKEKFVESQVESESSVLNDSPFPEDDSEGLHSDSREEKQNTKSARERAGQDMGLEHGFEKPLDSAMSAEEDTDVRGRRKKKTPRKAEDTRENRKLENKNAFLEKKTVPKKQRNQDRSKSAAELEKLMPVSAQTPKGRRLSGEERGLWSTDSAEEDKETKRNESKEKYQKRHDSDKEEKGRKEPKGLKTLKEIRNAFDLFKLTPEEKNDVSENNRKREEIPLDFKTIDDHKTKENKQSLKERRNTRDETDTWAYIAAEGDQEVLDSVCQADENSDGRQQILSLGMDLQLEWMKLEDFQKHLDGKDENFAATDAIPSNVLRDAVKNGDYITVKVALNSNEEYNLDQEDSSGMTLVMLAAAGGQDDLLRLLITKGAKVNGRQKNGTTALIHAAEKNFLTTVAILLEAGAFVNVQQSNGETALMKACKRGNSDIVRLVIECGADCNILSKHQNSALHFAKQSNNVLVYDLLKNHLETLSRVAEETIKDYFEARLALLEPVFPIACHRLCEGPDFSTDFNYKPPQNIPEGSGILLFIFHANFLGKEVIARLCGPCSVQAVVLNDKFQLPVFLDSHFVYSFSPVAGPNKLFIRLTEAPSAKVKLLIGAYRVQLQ
Chromobox protein homolog 1 (Homo sapiens), sequence (P83916 whole entry, looked up): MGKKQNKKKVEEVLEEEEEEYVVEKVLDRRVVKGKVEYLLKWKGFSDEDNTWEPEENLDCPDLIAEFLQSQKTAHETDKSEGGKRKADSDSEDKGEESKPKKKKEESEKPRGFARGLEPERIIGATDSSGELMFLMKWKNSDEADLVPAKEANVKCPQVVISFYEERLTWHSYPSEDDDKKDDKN
Flap endonuclease 1 (Homo sapiens), sequence (P39748 whole entry, looked up): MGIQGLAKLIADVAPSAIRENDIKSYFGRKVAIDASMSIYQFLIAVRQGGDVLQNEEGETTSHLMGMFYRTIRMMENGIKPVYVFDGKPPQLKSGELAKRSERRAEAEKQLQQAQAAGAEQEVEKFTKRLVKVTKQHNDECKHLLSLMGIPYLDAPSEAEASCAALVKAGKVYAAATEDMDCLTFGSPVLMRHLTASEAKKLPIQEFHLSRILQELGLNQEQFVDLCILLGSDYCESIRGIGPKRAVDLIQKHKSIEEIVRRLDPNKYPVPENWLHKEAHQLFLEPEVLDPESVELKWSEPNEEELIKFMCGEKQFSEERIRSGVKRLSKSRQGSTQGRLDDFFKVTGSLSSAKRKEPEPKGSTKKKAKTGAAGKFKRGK
Tumor susceptibility gene 101 protein (Homo sapiens), sequence (Q99816 whole entry, looked up, the tested form may be a part): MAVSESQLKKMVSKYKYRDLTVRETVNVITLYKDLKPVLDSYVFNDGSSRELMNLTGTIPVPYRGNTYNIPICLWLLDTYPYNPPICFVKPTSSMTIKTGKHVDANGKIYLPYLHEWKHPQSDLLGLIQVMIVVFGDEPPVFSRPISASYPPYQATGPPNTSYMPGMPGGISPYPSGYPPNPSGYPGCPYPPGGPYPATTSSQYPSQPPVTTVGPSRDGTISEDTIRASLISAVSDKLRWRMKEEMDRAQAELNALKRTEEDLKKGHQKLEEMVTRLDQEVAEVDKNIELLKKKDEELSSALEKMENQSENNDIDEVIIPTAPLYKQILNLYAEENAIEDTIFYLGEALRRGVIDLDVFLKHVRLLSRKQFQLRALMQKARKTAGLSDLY
Beta-2 adrenergic receptor (Homo sapiens), sequence (P07550 whole entry, looked up): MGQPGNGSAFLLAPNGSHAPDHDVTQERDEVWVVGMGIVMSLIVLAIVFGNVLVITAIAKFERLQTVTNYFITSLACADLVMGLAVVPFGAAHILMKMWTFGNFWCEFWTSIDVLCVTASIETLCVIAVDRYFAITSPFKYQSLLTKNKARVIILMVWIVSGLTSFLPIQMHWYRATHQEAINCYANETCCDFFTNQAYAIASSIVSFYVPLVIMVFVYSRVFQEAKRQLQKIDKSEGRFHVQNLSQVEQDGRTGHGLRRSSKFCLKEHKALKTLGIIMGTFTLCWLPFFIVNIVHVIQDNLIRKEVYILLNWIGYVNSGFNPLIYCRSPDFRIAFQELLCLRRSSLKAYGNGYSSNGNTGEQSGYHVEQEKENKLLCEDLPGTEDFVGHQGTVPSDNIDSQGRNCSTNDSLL

NCCCNCCSP(=O)(O)O
Potency [1]: inactive
Potency [2]: inactive
outcome [3]: inactive
Potency [4]: inactive
outcome [5]: inactive
outcome [6]: inactive
Potency [7]: inactive
Potency [8]: inactive
Potency [9]: inactive
Potency [10]: inactive
outcome [11]: inactive
outcome [12]: inactive
Potency [13]: inactive
Potency [14]: inactive

NC/C=C/C(=O)O
Potency [1]: inactive
Potency [2]: inactive
outcome [3]: inactive
Potency [4]: inactive
outcome [5]: inactive
Potency [7]: inactive
Potency [8]: inactive
Potency [15]: inactive
Potency [16]: inactive
Potency [9]: inactive
Potency [10]: inactive
outcome [11]: inactive
outcome [17]: inactive
outcome [12]: inactive
Potency [18]: inactive
Potency [13]: inactive
Potency [14]: inactive

CCOC(=O)C1=C(C)NC(C)=C(C(=O)OC)C1c1cccc(Cl)c1Cl (stereo not given)
Potency [1]: 11.2 µM (active)
Potency [2]: inactive
outcome [3]: inactive
outcome [5]: inactive
outcome [6]: inactive
Potency [8]: 11.7 µM (active)
outcome [19]: inactive
Potency [15]: inactive
Potency [9]: inactive
Potency [10]: inactive
outcome [11]: inactive
outcome [17]: inactive
outcome [12]: inactive
Potency [18]: inactive
Potency [13]: inactive
Potency [14]: inactive

C[C@H](CS)C(=O)N1CCC[C@H]1C(=O)O
Potency [1]: inactive
Potency [2]: inactive
outcome [3]: inactive
Potency [4]: inactive
outcome [5]: inactive
outcome [6]: inactive
Potency [8]: inactive
Potency [9]: inactive
outcome [11]: inactive
outcome [12]: inactive
Potency [18]: inactive
Potency [13]: inactive
Potency [14]: inactive

Cc1nc2c([nH]1)c(=O)n(C)c(=O)n2Cc1ccco1
Potency [1]: inactive
Potency [2]: inactive
outcome [3]: inactive
Potency [4]: inactive
outcome [5]: inactive
outcome [6]: inactive
Potency [8]: inactive
outcome [19]: inactive
Potency [15]: inactive
Potency [16]: inactive
Potency [9]: inactive
Potency [10]: inactive
outcome [11]: inactive
Potency [18]: inactive
Potency [13]: inactive
Potency [14]: inactive

CC(C)(C)NCC(O)c1cc(O)cc(O)c1 (stereo not given)
Potency [1]: inactive
Potency [2]: inactive
outcome [3]: inactive
Potency [4]: inactive
Potency [7]: inactive
Potency [8]: inactive
outcome [19]: inactive
Potency [15]: inactive
Potency [16]: inactive
Potency [9]: inactive
Potency [10]: inactive
outcome [11]: inactive
outcome [17]: inactive
outcome [12]: inactive
Potency [18]: inactive
Potency [13]: inactive
Potency [14]: inactive

O=C(CCNNC(=O)c1ccncc1)NCc1ccccc1
Potency [1]: inactive
Potency [2]: inactive
outcome [3]: inactive
Potency [4]: inactive
outcome [5]: inactive
outcome [6]: inactive
Potency [8]: inactive
outcome [19]: inactive
Potency [15]: inactive
Potency [16]: inactive
Potency [9]: inactive
Potency [10]: inactive
outcome [11]: inactive
outcome [17]: inactive
outcome [12]: inactive
Potency [18]: inactive
Potency [13]: inactive
Potency [14]: inactive

CNCCCN1c2ccccc2CCc2ccccc21
Potency [1]: inactive
Potency [2]: inactive
outcome [3]: inactive
Potency [4]: inactive
outcome [6]: inactive
outcome [19]: inactive
Potency [15]: inactive
outcome [11]: inactive
outcome [12]: inactive
Potency [18]: inactive
Potency [13]: inactive

NC(Cc1ccc(Cl)cc1)C(=O)O (stereo not given)
Potency [1]: inactive
Potency [2]: inactive
outcome [3]: inactive
Potency [4]: inactive
outcome [5]: inactive
outcome [6]: inactive
Potency [8]: inactive
outcome [19]: inactive
Potency [15]: inactive
Potency [16]: inactive
Potency [9]: inactive
outcome [11]: inactive
outcome [17]: inactive
outcome [12]: inactive
Potency [18]: inactive
Potency [13]: inactive
Potency [14]: inactive

C[N+](C)(C)CCCCCCCCCC[N+](C)(C)C
Potency [1]: inactive
outcome [20]: inactive
outcome [3]: inactive
Potency [4]: inactive
outcome [5]: inactive
outcome [6]: inactive
Potency [7]: 0.329 µM (active)
Potency [8]: 1.04 µM (active)
outcome [19]: inactive
Potency [9]: inactive
Potency [10]: inactive
outcome [11]: inactive
outcome [17]: inactive
outcome [12]: inactive
Potency [18]: inactive
Potency [13]: inactive
Potency [14]: inactive

CN(C)CC[C@@H](c1ccc(Br)cc1)c1ccccn1
Potency [1]: inactive
Potency [2]: inactive
outcome [3]: inactive
Potency [4]: inactive
outcome [5]: inactive
Potency [8]: inactive
outcome [19]: inactive
Potency [15]: inactive
Potency [16]: inactive
Potency [9]: inactive
Potency [10]: inactive
outcome [11]: inactive
Potency [18]: inactive
Potency [13]: inactive
Potency [14]: inactive

CN=C(NC#N)NCCSCc1nc[nH]c1C
Potency [1]: inactive
Potency [2]: inactive
outcome [3]: inactive
Potency [4]: inactive
outcome [5]: inactive
Potency [7]: inactive
Potency [8]: inactive
outcome [19]: inactive
Potency [15]: inactive
Potency [16]: inactive
Potency [10]: inactive
outcome [11]: inactive
outcome [17]: inactive
outcome [12]: inactive
Potency [13]: inactive
Potency [14]: inactive

CN(C)CCCN1c2ccccc2Sc2ccccc21
Potency [1]: inactive
Potency [2]: inactive
outcome [3]: inactive
outcome [5]: inactive
Potency [7]: inactive
Potency [8]: inactive
outcome [19]: inactive
Potency [15]: inactive
Potency [16]: inactive
Potency [9]: inactive
outcome [11]: inactive
Potency [13]: inactive
Potency [14]: 5.01 µM (active)
